Assays:
Test in all cases: DAPPL (digital affinity profiling via proximity ligation, sequencing); 10 mM Tris-HCl pH 7.5, 50 mM NaCl, 1 mM DTT, 4% glycerol, room temperature, 30 min; GST-TFs on glutathione beads, 16-mer random dsDNA library, 0.1% formaldehyde crosslink after washing; high values mean tight binding
[1] = target: T1, FLI1 (Homo sapiens, UniProt Q01543 1-452); conditions: protein: recombinant; tags: N-terminal GST; dsDNA, one strand shown
T1 sequence: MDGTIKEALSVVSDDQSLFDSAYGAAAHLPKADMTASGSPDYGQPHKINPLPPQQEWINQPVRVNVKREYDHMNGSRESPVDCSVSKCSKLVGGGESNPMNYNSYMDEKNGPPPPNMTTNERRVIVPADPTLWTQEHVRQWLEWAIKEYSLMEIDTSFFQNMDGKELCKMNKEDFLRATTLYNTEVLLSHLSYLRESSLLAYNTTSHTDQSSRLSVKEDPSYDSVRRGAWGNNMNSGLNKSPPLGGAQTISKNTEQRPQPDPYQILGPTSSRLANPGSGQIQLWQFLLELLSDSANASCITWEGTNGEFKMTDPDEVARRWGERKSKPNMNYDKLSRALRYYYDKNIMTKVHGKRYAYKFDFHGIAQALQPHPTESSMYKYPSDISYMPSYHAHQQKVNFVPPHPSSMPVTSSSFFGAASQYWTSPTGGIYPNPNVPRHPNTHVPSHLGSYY
Procedure, shortened: (§1)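 GST fusions of human transcription factors were expressed in yeast and captured with glutathione beads. Once given DNA barcodes and pooled alongside a tag-only sample, they were incubated for 30 min at room temperature with 200 nmole of a random double-stranded 16-mer DNA library in Tris/NaCl/DTT/glycerol buffer, then washed, crosslinked (0.1% formaldehyde), proximity-ligated, PCR-amplified and sequenced on an Illumina NextSeq500. The binding signal of each hexamer is its read frequency for a factor divided by its frequency for the tag-only sample.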

[2] = target: T2, ELK1 (Homo sapiens, UniProt P19419 1-428); conditions: protein: recombinant; tags: N-terminal GST; dsDNA, one strand shown
T2 sequence: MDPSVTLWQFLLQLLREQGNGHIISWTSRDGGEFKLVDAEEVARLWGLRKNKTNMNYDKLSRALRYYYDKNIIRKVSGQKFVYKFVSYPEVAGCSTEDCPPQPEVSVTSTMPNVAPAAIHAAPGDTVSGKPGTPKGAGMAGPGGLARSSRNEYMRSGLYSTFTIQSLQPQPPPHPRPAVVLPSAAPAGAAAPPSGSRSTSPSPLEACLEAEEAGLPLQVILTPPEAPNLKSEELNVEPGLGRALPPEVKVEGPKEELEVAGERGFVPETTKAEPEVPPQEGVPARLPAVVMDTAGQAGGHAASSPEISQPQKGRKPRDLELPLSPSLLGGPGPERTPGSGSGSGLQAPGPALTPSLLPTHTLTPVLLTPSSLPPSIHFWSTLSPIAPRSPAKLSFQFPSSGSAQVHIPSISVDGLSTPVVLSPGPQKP
Procedure, shortened: as §1

[3] = target: T3, GABPA (Homo sapiens, UniProt Q06546 1-454); conditions: protein: recombinant; tags: N-terminal GST; dsDNA, one strand shown
T3 sequence: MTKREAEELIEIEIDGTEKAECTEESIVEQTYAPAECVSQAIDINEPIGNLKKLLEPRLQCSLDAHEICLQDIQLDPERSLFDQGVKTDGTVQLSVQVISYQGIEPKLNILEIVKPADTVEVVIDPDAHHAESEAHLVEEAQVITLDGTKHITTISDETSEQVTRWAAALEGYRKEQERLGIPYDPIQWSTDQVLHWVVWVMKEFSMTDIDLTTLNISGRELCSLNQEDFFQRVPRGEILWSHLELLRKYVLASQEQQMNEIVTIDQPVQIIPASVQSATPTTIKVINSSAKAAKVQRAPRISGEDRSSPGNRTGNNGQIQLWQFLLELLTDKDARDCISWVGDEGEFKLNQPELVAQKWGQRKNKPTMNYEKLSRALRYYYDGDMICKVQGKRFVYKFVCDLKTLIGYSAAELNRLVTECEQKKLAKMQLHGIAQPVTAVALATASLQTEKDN
Procedure, shortened: as §1

[4] = target: T4, ERG (Homo sapiens, UniProt P11308 1-479); conditions: protein: recombinant; tags: N-terminal GST; dsDNA, one strand shown
T4 sequence: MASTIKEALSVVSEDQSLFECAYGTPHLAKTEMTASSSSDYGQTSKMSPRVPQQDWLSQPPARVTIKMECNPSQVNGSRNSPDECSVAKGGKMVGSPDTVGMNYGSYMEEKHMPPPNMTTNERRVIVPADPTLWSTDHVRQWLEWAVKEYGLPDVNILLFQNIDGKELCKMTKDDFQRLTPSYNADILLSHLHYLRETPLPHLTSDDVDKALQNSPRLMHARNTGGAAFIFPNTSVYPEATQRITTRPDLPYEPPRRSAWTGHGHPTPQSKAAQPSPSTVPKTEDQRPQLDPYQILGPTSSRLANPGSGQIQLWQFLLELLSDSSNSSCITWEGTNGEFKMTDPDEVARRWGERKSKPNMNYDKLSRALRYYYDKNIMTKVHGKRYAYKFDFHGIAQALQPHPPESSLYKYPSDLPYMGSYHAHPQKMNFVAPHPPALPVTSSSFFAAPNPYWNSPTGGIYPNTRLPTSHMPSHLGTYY
Procedure, shortened: as §1

[5] = target: ELF1 (Homo sapiens, UniProt P32519 1-619); conditions: protein: recombinant; tags: N-terminal GST; dsDNA, one strand shown
Procedure, shortened: as §1

[6] = target: T5, EHF (Homo sapiens, UniProt Q9NZC4 1-300); conditions: protein: recombinant; tags: N-terminal GST; dsDNA, one strand shown
T5 sequence: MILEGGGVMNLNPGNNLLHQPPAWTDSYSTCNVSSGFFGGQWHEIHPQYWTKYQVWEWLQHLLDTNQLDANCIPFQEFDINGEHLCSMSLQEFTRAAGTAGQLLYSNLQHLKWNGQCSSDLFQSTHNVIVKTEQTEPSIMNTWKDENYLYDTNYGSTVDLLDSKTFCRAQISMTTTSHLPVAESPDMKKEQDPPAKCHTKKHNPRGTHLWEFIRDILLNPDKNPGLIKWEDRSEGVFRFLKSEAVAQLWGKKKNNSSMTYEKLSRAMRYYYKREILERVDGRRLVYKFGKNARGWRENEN
Procedure, shortened: as §1

[7] = target: SPI1 (Homo sapiens, UniProt P17947 1-270); conditions: protein: recombinant; tags: N-terminal GST; dsDNA, one strand shown
Procedure, shortened: as §1

[8] = target: SPIB (Homo sapiens, UniProt Q01892 1-262); conditions: protein: recombinant; tags: N-terminal GST; dsDNA, one strand shown
Procedure, shortened: as §1

[9] = target: T6, ELK3 (Homo sapiens, UniProt P41970 1-407); conditions: protein: recombinant; tags: N-terminal GST; dsDNA, one strand shown
T6 sequence: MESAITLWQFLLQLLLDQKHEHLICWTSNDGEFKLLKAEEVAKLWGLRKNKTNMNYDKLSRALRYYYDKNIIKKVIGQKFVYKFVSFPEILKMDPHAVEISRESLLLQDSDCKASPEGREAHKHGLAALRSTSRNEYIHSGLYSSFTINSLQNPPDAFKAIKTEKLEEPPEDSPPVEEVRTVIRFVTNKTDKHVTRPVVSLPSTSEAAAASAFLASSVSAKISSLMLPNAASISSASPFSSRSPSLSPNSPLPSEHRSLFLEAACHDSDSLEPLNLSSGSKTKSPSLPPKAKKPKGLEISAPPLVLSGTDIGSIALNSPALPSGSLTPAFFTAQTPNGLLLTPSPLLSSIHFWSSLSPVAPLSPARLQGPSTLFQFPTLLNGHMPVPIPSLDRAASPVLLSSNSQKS
Procedure, shortened: as §1

[10] = target: T7, FEV (Homo sapiens, UniProt Q99581 1-238); conditions: protein: recombinant; tags: N-terminal GST; dsDNA, one strand shown
T7 sequence: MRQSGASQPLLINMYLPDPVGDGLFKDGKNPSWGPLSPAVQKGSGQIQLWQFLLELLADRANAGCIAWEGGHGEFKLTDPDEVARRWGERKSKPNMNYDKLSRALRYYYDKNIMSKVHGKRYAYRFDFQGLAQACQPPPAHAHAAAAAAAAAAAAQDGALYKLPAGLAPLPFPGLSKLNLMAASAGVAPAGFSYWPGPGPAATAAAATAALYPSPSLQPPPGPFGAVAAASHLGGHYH
Procedure, shortened: as §1

[11] = target: ETV5 (Homo sapiens, UniProt P41161 1-510); conditions: protein: recombinant; tags: N-terminal GST; dsDNA, one strand shown
Procedure, shortened: as §1

[12] = target: HSF1 (Homo sapiens, UniProt Q00613 1-529); conditions: protein: recombinant; tags: N-terminal GST; chain copies: 3; dsDNA, one strand shown
Procedure, shortened: as §1

[13] = target: T8, SPIC (Homo sapiens, UniProt Q8N5J4 1-248); conditions: protein: recombinant; tags: N-terminal GST; dsDNA, one strand shown
T8 sequence: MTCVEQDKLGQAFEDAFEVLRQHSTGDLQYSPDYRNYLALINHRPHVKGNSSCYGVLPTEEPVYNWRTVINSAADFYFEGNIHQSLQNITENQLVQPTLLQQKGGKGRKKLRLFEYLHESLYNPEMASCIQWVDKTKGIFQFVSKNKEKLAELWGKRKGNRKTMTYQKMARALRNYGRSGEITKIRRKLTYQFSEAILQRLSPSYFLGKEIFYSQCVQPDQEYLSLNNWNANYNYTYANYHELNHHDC
Procedure, shortened: as §1

[14] = target: ELF4 (Homo sapiens, UniProt Q99607 1-663); conditions: protein: recombinant; tags: N-terminal GST; dsDNA, one strand shown
Procedure, shortened: as §1

[15] = target: T9, ELK4 (Homo sapiens, UniProt P28324-2 1-405); conditions: protein: recombinant; tags: N-terminal GST; dsDNA, one strand shown
T9 sequence: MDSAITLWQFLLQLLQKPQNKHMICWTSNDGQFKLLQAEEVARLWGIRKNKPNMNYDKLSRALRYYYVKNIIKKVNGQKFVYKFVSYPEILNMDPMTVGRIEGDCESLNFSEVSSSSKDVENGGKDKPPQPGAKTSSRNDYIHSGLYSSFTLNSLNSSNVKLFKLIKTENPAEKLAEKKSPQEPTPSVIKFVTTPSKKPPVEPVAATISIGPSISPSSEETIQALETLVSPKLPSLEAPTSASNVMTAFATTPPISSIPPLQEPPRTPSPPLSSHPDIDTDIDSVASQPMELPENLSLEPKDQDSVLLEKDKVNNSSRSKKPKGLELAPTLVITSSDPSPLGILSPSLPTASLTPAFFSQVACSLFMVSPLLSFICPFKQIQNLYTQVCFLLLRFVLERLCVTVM
Procedure, shortened: as §1

[16] = target: T10, ETV2 (Homo sapiens, UniProt O00321 1-342); conditions: protein: recombinant; tags: N-terminal GST; dsDNA, one strand shown
T10 sequence: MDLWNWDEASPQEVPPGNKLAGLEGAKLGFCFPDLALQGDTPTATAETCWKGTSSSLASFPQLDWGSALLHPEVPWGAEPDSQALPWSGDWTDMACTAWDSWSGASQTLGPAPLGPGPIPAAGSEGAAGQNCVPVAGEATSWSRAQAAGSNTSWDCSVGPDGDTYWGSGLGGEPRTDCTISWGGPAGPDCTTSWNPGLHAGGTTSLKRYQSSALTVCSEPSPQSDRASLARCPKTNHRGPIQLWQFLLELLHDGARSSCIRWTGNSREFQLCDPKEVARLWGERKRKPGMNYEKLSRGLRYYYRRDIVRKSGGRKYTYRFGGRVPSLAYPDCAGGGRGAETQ
Procedure, shortened: as §1

[17] = target: T11, ELF3 (Homo sapiens, UniProt P78545 1-371); conditions: protein: recombinant; tags: N-terminal GST; dsDNA, one strand shown
T11 sequence: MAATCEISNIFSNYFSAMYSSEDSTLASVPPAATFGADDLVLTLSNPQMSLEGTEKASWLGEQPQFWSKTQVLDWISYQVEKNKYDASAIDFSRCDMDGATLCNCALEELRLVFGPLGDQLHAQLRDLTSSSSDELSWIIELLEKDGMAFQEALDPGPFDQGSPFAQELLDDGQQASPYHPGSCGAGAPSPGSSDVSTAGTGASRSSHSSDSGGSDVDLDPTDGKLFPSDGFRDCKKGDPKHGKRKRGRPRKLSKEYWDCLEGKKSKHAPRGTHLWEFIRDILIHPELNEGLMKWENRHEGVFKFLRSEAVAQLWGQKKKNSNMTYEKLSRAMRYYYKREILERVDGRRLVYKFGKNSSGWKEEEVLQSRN
Procedure, shortened: as §1

[18] = target: CRX (Homo sapiens, UniProt O43186 1-299); conditions: protein: recombinant; tags: N-terminal GST; dsDNA, one strand shown
Procedure, shortened: as §1

[19] = target: ETV1 (Homo sapiens, UniProt P50549 1-477); conditions: protein: recombinant; tags: N-terminal GST; dsDNA, one strand shown
Procedure, shortened: as §1

ELF1, sequence (P32519 whole entry): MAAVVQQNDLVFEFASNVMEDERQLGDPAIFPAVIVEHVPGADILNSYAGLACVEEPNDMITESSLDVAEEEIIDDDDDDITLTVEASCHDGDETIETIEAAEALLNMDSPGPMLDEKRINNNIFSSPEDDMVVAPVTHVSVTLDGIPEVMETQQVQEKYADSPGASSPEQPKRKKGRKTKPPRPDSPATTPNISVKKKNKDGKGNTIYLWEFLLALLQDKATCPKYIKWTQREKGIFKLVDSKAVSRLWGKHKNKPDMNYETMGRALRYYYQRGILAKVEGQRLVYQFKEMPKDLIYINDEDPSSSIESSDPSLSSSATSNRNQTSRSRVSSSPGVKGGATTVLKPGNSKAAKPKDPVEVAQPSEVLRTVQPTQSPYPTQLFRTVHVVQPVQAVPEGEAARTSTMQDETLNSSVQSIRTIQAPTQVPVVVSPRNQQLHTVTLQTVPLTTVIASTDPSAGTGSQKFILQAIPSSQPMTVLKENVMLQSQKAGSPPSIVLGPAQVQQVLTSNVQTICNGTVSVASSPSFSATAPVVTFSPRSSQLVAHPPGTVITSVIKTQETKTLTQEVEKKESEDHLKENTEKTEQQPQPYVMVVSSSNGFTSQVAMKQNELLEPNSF
ETV1, sequence (P50549 whole entry): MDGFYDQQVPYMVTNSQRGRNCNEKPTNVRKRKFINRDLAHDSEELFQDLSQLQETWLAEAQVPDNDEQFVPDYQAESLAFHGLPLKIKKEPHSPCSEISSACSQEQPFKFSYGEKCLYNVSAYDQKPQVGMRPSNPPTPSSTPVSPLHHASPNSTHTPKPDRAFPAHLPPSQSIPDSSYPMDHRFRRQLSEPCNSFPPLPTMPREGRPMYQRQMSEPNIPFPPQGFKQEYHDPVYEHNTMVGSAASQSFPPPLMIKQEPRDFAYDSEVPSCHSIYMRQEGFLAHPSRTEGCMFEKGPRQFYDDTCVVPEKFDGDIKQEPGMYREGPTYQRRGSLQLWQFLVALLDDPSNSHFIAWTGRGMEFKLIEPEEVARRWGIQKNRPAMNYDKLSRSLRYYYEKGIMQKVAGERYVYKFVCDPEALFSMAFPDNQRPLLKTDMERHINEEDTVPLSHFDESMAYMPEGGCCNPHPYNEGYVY
SPIB, sequence (Q01892 whole entry): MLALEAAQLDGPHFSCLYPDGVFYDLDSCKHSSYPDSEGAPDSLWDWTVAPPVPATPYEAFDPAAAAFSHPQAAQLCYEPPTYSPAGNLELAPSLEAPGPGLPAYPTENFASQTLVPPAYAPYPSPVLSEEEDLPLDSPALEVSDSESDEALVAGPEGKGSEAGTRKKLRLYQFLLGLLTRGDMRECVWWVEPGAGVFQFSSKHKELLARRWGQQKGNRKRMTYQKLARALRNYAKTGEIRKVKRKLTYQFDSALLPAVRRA
HSF1, sequence (Q00613 whole entry): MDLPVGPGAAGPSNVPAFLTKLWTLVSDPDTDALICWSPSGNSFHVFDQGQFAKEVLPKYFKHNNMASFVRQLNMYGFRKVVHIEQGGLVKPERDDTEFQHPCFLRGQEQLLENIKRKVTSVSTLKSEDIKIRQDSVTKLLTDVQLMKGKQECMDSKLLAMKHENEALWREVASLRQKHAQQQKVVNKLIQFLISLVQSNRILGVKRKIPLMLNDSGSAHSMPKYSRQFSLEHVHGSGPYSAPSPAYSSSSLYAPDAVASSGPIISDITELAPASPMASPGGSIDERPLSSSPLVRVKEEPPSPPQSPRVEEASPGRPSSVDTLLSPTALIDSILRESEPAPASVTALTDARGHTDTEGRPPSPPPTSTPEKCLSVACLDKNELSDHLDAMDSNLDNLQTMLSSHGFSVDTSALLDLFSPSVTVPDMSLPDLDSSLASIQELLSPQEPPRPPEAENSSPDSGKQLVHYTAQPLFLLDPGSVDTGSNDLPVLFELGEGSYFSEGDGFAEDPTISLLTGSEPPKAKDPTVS
ELF4, sequence (Q99607 whole entry): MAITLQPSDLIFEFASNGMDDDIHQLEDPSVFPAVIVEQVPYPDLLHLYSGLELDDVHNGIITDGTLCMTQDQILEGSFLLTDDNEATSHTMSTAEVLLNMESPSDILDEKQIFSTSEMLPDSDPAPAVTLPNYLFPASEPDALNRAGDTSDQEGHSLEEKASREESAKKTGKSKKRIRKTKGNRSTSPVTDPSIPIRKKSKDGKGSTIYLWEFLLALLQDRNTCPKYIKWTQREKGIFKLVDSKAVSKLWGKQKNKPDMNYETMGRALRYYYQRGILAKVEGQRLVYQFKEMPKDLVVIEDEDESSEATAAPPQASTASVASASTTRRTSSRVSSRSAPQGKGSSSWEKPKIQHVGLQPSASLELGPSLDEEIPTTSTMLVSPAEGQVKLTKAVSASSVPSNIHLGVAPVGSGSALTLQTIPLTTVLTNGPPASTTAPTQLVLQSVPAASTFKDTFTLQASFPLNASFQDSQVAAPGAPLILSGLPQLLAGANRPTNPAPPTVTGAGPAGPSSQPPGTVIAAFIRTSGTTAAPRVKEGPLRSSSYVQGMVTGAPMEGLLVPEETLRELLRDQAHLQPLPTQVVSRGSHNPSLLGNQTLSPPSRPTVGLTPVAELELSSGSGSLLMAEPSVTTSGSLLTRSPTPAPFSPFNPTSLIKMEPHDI
ETV5, sequence (P41161 whole entry): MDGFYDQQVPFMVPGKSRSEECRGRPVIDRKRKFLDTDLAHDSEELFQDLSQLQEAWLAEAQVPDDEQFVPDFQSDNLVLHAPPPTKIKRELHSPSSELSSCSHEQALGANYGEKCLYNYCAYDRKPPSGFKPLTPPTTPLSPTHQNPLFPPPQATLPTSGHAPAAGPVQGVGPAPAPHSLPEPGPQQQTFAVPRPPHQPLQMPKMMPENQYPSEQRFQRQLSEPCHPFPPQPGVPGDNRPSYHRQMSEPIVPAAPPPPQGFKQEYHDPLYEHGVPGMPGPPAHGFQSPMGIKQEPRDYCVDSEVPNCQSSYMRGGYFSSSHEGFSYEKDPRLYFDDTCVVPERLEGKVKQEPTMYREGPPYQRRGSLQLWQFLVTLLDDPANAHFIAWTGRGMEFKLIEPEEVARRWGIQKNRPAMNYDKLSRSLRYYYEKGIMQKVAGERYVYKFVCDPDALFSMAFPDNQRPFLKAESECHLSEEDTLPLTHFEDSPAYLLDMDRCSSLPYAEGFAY
CRX, sequence (O43186 whole entry): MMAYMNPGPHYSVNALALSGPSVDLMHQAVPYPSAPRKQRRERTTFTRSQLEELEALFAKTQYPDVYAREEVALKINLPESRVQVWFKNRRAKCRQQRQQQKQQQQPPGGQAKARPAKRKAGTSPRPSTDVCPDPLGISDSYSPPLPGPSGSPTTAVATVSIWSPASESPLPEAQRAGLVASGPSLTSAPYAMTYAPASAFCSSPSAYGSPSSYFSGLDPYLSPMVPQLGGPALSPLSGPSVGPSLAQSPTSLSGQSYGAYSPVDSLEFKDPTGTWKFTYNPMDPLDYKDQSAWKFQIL

## TTAACG
[1]
  binding signal: 1.12 fold enrichment (6-mer frequency, TF over GST control)
[2]
  binding signal: 1.17 fold enrichment (6-mer frequency, TF over GST control)
[3]
  binding signal: 1.21 fold enrichment (6-mer frequency, TF over GST control)
[4]
  binding signal: 1.17 fold enrichment (6-mer frequency, TF over GST control)
[5]
  binding signal: 1.23 fold enrichment (6-mer frequency, TF over GST control)
[6]
  binding signal: 1.15 fold enrichment (6-mer frequency, TF over GST control)
[7]
  binding signal: 1.26 fold enrichment (6-mer frequency, TF over GST control)
[8]
  binding signal: 1.26 fold enrichment (6-mer frequency, TF over GST control)
[9]
  binding signal: 1.32 fold enrichment (6-mer frequency, TF over GST control)
[10]
  binding signal: 1.13 fold enrichment (6-mer frequency, TF over GST control)
[11]
  binding signal: 1.22 fold enrichment (6-mer frequency, TF over GST control)
[12]
  binding signal: 1.73 fold enrichment (6-mer frequency, TF over GST control)
[13]
  binding signal: 1.11 fold enrichment (6-mer frequency, TF over GST control)
[14]
  binding signal: 1.15 fold enrichment (6-mer frequency, TF over GST control)
[15]
  binding signal: 1.17 fold enrichment (6-mer frequency, TF over GST control)
[16]
  binding signal: 1.17 fold enrichment (6-mer frequency, TF over GST control)
[17]
  binding signal: 1.27 fold enrichment (6-mer frequency, TF over GST control)
[18]
  binding signal: 2.66 fold enrichment (6-mer frequency, TF over GST control)
[19]
  binding signal: 1.19 fold enrichment (6-mer frequency, TF over GST control)
